The nature of assay [1]: anti-His antibody binders, primary screen, artefact control for SMM control protein annotation, biochemical, small-molecule microarray, 635 nm fluorescence (AID 1128).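 Also: score merges feature fluorescence with signal-to-noise for each printed compound spot.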 The note with it: anti-His Alexa647 antibody binding, higher = more signal.
For assay [2], the system named is Human papillomavirus type 1a E7 protein (residues 1-88). The assay can be described thus: HPV1a E7 small-molecule binders, primary screen, biochemical, small-molecule microarray, residues 1-88, 635 nm (AID 1129). The conditions noted are these: small-molecule microarray binding, fluorescence 635 nm; higher = more signal.
In assay [3] the target is Focal adhesion kinase 1 (Homo sapiens) (UniProt Q05397). The assay can be described thus: small-molecule microarray binders of FAK, primary screen, biochemical, 635/667 nm fluorescence, BSA, DTT (AID 1130).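 Also: composite of spot emission at 667 nm and signal to noise over triplicate slides.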 The note with it: PTK2 binding, 635 nm fluorescence, higher = more signal.
Focal adhesion kinase 1 (Homo sapiens), sequence (Q05397 whole entry, looked up): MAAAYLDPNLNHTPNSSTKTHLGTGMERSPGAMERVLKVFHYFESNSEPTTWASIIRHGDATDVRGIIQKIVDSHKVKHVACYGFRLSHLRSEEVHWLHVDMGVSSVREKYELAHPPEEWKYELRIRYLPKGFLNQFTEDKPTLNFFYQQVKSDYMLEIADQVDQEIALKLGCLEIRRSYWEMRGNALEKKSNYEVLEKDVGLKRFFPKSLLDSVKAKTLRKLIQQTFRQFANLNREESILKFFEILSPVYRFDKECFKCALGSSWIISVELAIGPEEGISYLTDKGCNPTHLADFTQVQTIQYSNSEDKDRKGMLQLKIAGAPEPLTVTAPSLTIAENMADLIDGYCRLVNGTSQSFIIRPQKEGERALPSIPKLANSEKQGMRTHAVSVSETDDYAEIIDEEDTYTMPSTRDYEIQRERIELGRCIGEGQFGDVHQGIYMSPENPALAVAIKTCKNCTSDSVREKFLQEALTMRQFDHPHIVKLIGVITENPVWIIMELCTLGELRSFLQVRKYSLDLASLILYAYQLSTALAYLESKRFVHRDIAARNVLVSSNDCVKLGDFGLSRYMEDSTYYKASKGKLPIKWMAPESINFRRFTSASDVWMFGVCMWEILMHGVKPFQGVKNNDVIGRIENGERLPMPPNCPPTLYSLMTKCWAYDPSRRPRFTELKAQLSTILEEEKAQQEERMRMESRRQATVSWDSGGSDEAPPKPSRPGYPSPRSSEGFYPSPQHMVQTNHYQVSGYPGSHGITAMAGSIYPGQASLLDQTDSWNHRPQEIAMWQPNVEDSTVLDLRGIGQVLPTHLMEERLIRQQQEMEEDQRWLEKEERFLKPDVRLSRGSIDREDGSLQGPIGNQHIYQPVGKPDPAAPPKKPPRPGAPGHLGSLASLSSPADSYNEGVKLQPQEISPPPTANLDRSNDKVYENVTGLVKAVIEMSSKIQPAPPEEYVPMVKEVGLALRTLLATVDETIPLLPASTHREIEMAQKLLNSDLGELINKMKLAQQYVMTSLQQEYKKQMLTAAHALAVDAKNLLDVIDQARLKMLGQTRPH
Assay [4] has as its system Fibrinogen (Alexa647-labelled). The experiment in a line: fibrinogen binders on compound microarrays, profiling panel, artefact control for SMM control-protein annotation, biochemical, small-molecule microarray, 635/667 nm fluorescence (AID 1131).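 Also: z-score merges 667 nm fluorescence with per-spot signal-to-noise over triplicate slides.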 The conditions noted are these: fibrinogen-A647 binding fluorescence, higher = more signal.
Assay [5] deals with Follistatin (Homo sapiens) (UniProt P19883). The experiment in a line: follistatin binders on small-molecule microarrays, primary screen, biochemical, small-molecule microarray, 635/667 nm fluorescence (AID 1132). The note with it: FST binding, 635 nm fluorescence, higher = more signal.
Follistatin (Homo sapiens), sequence (P19883 whole entry, looked up): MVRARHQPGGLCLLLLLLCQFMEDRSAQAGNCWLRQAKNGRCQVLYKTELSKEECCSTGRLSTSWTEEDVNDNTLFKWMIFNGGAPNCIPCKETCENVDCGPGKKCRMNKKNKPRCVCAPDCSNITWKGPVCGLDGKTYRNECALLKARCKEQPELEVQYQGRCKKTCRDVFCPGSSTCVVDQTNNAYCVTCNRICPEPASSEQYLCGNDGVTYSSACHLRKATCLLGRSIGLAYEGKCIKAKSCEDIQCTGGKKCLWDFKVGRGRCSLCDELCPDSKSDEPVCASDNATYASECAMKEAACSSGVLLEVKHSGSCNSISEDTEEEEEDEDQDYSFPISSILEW
In assay [6] the target is Fibroblast growth factor 2 (Homo sapiens) (UniProt P09038). The assay can be described thus: FGF2 binders on small-molecule microarrays, primary screen, biochemical, small-molecule microarray, 635/667 nm fluorescence (AID 1133). The note with it: small-molecule microarray binding, FGF2, fluorescence 635/667; higher = more signal.
Fibroblast growth factor 2 (Homo sapiens), sequence (P09038 whole entry, looked up): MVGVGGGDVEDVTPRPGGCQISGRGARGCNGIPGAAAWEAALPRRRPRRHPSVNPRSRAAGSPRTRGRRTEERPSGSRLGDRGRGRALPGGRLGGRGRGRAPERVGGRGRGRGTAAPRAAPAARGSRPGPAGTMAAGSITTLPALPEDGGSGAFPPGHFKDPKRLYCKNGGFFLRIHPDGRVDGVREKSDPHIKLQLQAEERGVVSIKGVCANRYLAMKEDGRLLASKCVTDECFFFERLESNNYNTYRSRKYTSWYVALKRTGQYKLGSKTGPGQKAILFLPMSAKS
Assay [7] can be described thus: mitochondrial membrane potential change in A549 cells, profiling panel, cell-based, JC-1 fluorescence, basal, 24 h, 100 nL (AID 1138).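 Also: A549 lung adenocarcinoma cells under basal conditions with no added stimulus; test concentration not given here.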 The conditions noted are these: higher = more signal.
For assay [8], the system named is Lefty1. The assay can be described thus: Lefty1 binders on small-molecule microarrays, primary screen, biochemical, small-molecule microarray, 635/667 nm fluorescence (AID 1139). The note with it: small-molecule microarray binding, fluorescence 635/667; higher = more signal.
Assay [9] deals with wheat germ agglutinin (Triticum aestivum), Alexa647-labelled. The assay can be described thus: wheat germ agglutinin binders on compound microarrays, profiling panel, artefact control for SMM control-protein annotation, biochemical, small-molecule microarray, 635/667 nm fluorescence (AID 1140).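 Also: score merges 667 nm feature emission with signal to noise over triplicate slides.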 The note with it: WGA-A647 binding, 635 nm fluorescence, higher = more signal.
Assay [10] deals with Luciferin 4-monooxygenase (Photinus pyralis) (UniProt P08659). The assay can be described thus: firefly luciferase enzyme inhibitors, primary screen, biochemical, luminescence, purified enzyme, 2006 set (AID 1141).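 Also: cell-free assay with purified firefly luciferase at 100 ng per well in PBS; test concentration not given here.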 The note with it: SteadyGlo luminescence, 30 min, higher = more signal, called active from +8 up or from −8 down.
Luciferin 4-monooxygenase (Photinus pyralis), sequence (P08659 whole entry, looked up): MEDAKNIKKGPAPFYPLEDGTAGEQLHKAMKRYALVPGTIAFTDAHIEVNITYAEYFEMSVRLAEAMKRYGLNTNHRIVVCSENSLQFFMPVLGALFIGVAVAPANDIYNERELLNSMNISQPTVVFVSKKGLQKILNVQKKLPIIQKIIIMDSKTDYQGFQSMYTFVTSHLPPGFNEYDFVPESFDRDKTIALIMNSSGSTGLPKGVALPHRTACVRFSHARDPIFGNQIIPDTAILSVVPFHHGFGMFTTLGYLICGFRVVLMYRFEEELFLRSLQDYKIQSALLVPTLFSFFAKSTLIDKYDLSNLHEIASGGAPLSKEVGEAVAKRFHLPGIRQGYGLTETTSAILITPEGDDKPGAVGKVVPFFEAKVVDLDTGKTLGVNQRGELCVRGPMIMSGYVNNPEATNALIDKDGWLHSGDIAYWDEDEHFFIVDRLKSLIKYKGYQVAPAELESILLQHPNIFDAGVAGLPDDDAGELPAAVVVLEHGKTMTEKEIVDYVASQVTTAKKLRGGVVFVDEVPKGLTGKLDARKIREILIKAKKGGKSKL

Calls of active or inactive are those of the source.

Turning to `COc1ccc([Si](C)(C)[C@H]2[C@H](CCO)O[C@@]3(C(=O)N(Cc4ccccc4)c4ccc(N5C(=O)c6ccccc6Oc6ccccc65)cc43)[C@@H]2C)cc1`, the composite z-score in assay [1] is 0.814; in [2] it was 0.885; in [3], -0.21; in assay [4], -0.0167; in assay [5], -0.4; in [6] it was 1.02. For the same molecule, the values for the composite z-score in assay [8] and in assay [9] were -0.204 and 1.23, respectively. The z-score in assay [7] is 0.616; in assay [10], 0.666 (inactive).
Regarding `COC(=O)[C@@]1(Cc2ccc(OC)cc2)[C@H]2c3cc(C(=O)N4CCCC4)n(Cc4ccc(OC(F)(F)F)cc4)c3C[C@H]2CN1C(=O)c1ccccc1`, the composite z-score was 1.36 in [1]; -0.376 in [2]; -0.438 in assay [3]; 1 in assay [4]; 0.451 in [5]; -0.702 in assay [6]. Moreover, the composite z-score was -0.683 in [8] and 1.09 in assay [9]. For the same molecule, the z-score is 0.691 in assay [7] and 2.03 (inactive) in [10].
For `COC(=O)[C@@]1(Cc2ccc(F)cc2)[C@H]2c3cc(C(=O)N4CCCC4)n(CC4CC4)c3C[C@H]2CN1C(=O)c1ccccc1`, the composite z-score stood at 2.46 in assay [1]; 1.28 in assay [2]; 0.467 in [3]; 1.03 in [4]; 1.26 in assay [5]; 0.107 in assay [6]. Also, the composite z-score was -0.39 in assay [8] and 0.718 in assay [9]. Further, the z-score in [7] was 0.699; in [10] it was 1.35 (inactive).
As to `COC(=O)[C@@]1(Cc2ccccc2CN=[N+]=[N-])N=C(c2ccc(OCCCO)cc2)O[C@H]1c1ccccc1`, the composite z-score in assay [1] was 2.5; in assay [2], 0.942; in assay [3], 0.32; in assay [4], 0.191; in assay [5], 1.21; in assay [6], 0.255. Moreover, the composite z-score in assay [8] was found to be 0.143; in [9], 0.255. In addition, the z-score in assay [7] was -0.734; in assay [10], -2.03 (inactive).
Regarding `CC(C)CNC(=O)[C@@H]1c2ccccc2C(=O)N(C2CCCCC2)[C@H]1c1ccc(CO)cc1`, the composite z-score in assay [1] was 0.978; in assay [2], 0.589; in assay [3], -0.292; in [4], -0.467; in assay [5], 0.196; in assay [6], -0.184. The values for the composite z-score in [8] and in [9] were -0.991 and -0.321, respectively. In addition, the results for the z-score in [7] and in assay [10] were 1.83 and -1.66 (inactive), respectively.
On to `CO[C@H]1O[C@H](CO)[C@@H](OC(=O)c2ccc(Br)cc2)[C@@H]2OC(=O)[C@H](Cc3ccccc3)C/C=C/C[C@@H](Cc3ccccc3)C(=O)O[C@@H]12`, for which the composite z-score in assay [1] came out at 0.478; in assay [2], 0.817; in [3], 0.703; in assay [4] it was 0.135; in assay [5], 0.84; in assay [6], 1.37. For the same molecule, the composite z-score in [8] is 0.416; in assay [9], -0.0716. Moreover, the z-score in [7] is 0.0305; in [10], 0.659 (inactive).
For `C=CCNC(=O)[C@H]1[C@@H]2C(=O)O[C@@H](c3ccccc3)[C@@H](c3ccccc3)N2[C@@H](c2ccc(OCCO)cc2)[C@]12C(=O)Nc1ccc(C#CCNC(N)=O)cc12`, the composite z-score in [1] is -0.293; in assay [2], 1.15; in assay [3], 0.0494; in assay [4] it was 0.936; in assay [5] it was 1.41; in assay [6] it was 1.05. The composite z-score in assay [8] was determined as 0.767; in [9], 0.912. Further, the z-score in [7] was -0.837; in assay [10] it was -0.0338 (inactive).
Take `COCC1=C2[C@@H](CCc3ccccc3)OB(O)C[C@@H]2[C@@H]2C(=O)N(C)C(=O)[C@@H]2C1`: the composite z-score in [1] turned out to be 0.0751; in assay [2], 0.003; in [3], 0.164; in assay [4], 0.353; in assay [5], 0.309; in assay [6] it was 0.833. Also, the composite z-score was 0.0961 in [8] and -0.098 in assay [9]. Besides, the z-score in assay [7] was -0.0837; in [10], -0.171 (inactive).
`O=C1OCC=C[C@H]2OC34C=CCN(c5ccc6ccccc6c5)C(=O)[C@H]3N(CCCCCO)C(=O)[C@@H]4[C@@H]12` (stereo not given in full): the composite z-score was 0.0997 in assay [1]; -0.381 in assay [2]; 1.05 in assay [3]; -0.639 in assay [4]; -1.38 in assay [5]; -1.42 in assay [6]. For the same molecule, the composite z-score in assay [8] is -1.23; in [9] it was 0.129. Besides, the z-score in assay [7] was -0.164; in [10] it was -0.397 (inactive).
For the molecule `CCCCC=C[C@@H](NC(=O)c1ccccc1)c1ccccc1`, the composite z-score in assay [1] is 0.249; in [2] it was 1.18; in assay [3] it was 1.43; in assay [4], 0.987; in [5], 0.527; in [6], -0.79. The composite z-score came out at 0.4 in assay [8] and 0.68 in [9]. Also, the z-score in assay [7] is -0.584; in [10], 0.965 (inactive).
Take `CC(=O)n1cc(C(O)C2C=CC3C(=O)N(c4ccccc4)C(=O)C3N2Nc2ccc(C(C)C)cc2)c2ccccc21` (stereo not given): the composite z-score in assay [1] turned out to be 0.701; in assay [2], 1.2; in [3] it was 1.03; in assay [4], 1.02; in [5], 1; in assay [6], 0.672. The composite z-score in [8] came to 0.304; in [9], 0.743. In addition, the figures for the z-score in [7] and in assay [10] were 0.662 and 0.22 (inactive), respectively.
Regarding `O=C1C2C=CC(C(O)c3cccc(O)c3)N(Nc3ccccc3)C2C(=O)N1c1ccccc1` (stereo not given), the composite z-score in assay [1] is 0.811; in assay [2] it was 0.452; in assay [3] it was 0.0964; in [4], 0.881; in assay [5], 0.323; in assay [6], -0.202. Besides, the composite z-score in assay [8] was -0.199; in [9] it was 0.0207. In addition, the z-score in [7] was -0.319; in [10], 0.509 (inactive).
`CC(C)CCC[C@@H](C)[C@H]1CC[C@@]2(C)C3=C(CC[C@]12C)[C@@]1(C)CC[C@H](OC(=O)c2ccccc2)C(C)(C)C1CC3` (stereo not given in full): the composite z-score was 0.226 in assay [1]; 0.29 in assay [2]; -0.0586 in assay [3]; 0.816 in [4]; 0.438 in assay [5]; 0.288 in assay [6]. Besides, the composite z-score in assay [8] came to 0.591; in assay [9], 0.134. The figures for the z-score in assay [7] and in assay [10] were 0.442 and -0.0355 (inactive), respectively.
As to `CC(C)CNC(=O)[C@@]1(c2ccc([N+](=O)[O-])cc2)CC(=O)N(C2CCCCC2)[C@@H]1c1ccc(CO)cc1`, the composite z-score is 1.91 in assay [1]; 1.23 in assay [2]; -0.0282 in assay [3]; 0.583 in [4]; 0.536 in [5]; 1.04 in assay [6]. For the same molecule, the composite z-score is -0.35 in [8] and 0.29 in [9]. Also, the values for the z-score in [7] and in [10] were 0.214 and -0.977 (inactive), respectively.
For `CC(C)N1CC=CC23O[C@@H]4/C=C\CCCOC(=O)C4[C@H]2C(=O)N(CCCCCCO)[C@@H]3C1=O` (stereo not given in full), the composite z-score in [1] is 1.3; in assay [2] it was -0.808; in assay [3], 0.0835; in assay [4] it was -1.38; in assay [5] it was -1.04; in [6], -1.2. In addition, the composite z-score in [8] is -0.934; in [9] it was -0.724. Also, the z-score was 1.49 in assay [7] and -1.88 (inactive) in assay [10].
For `CC=CC(O)C1C=CC2C(=O)NC(=O)C2N1Nc1ccccn1` (stereo not given), the composite z-score in assay [1] was 1.41; in [2], 0.497; in assay [3] it was 0.381; in [4], 0.657; in assay [5], 1.02; in assay [6], 0.352. Also, the composite z-score in assay [8] stood at 0.585; in assay [9], 0.0489. The z-score in [7] is 0.514; in [10], -0.0429 (inactive).

The record behind these values is PubChem BioAssay.
